# About 83,000 compounds went through this panel and 20% of them were active in at least one assay; those are over-represented in the sample as a whole.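 In brief: 96-well plates, 48 h treatment, single concentration, percent growth endpoint.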 A number with no mark means an inactive call. The source made the active and inactive calls. The calls were made as follows: active = growth percent below 10; inactive = the rest.
# Columns and labels:
# Assay in all cases: NCI-60 one-dose screen, 48 h (100 = growth as untreated, 0 = no growth, -100 = all killed)
# Settings in all cases: 10 µM unless noted
# SR leukemia = tested on: SR leukemia
# RPMI-8226 leukemia = tested on: RPMI-8226 leukemia
# OVCAR-8 ovarian = tested on: OVCAR-8 ovarian
# OVCAR-5 ovarian = tested on: OVCAR-5 ovarian
# OVCAR-4 ovarian = tested on: OVCAR-4 ovarian
# SK-OV-3 ovarian = tested on: SK-OV-3 ovarian
# IGROV1 ovarian = tested on: IGROV1 ovarian
# OVCAR-3 ovarian = tested on: OVCAR-3 ovarian
# HS 578T breast = tested on: HS 578T breast
# NCI/ADR-RES ovarian = tested on: NCI/ADR-RES ovarian
# T-47D breast = tested on: T-47D breast
# BT-549 breast = tested on: BT-549 breast
# MDA-MB-435 melanoma = tested on: MDA-MB-435 melanoma
# SW-620 colon = tested on: SW-620 colon
# MCF7 breast = tested on: MCF7 breast
# HCT-116 colon = tested on: HCT-116 colon
# HCC-2998 colon = tested on: HCC-2998 colon
# KM12 colon = tested on: KM12 colon
Compound,growth (SR leukemia),growth (RPMI-8226 leukemia),growth (OVCAR-8 ovarian),growth (OVCAR-5 ovarian),growth (OVCAR-4 ovarian),growth (SK-OV-3 ovarian),growth (IGROV1 ovarian),growth (OVCAR-3 ovarian),growth (HS 578T breast),growth (NCI/ADR-RES ovarian),growth (T-47D breast),growth (BT-549 breast),growth (MDA-MB-435 melanoma),growth (SW-620 colon),growth (MCF7 breast),growth (HCT-116 colon),growth (HCC-2998 colon),growth (KM12 colon)
COc1cc(CNC(=O)CCCC/C=C/C(C)C)ccc1OCc1cn(-c2cccc([N+](=O)[O-])c2)nn1,78.4%,65.9%,76.9%,107%,94.2%,93.6%,89.4%,105%,90.8%,81.8%,72.3%,96.3%,101%,97.4%,74.1%,42%,101%,91.2%
O=C1C=CC2(O)OC(c3ccccc3)CC(=O)C2=C1O (stereo not given),56.2%,64.3%,82%,96.4%,79.5%,106%,90.9%,1.12% (active),102%,86%,83.6%,74%,87.7%,102%,86%,82.9%,–,15.9%
Cc1nc2sc(C(=O)Nc3ccccc3)c(N)c2cc1C(O)c1ccccc1 (stereo not given),-5.59% (active),5.65% (active),19.2%,33.2%,46.9%,27.3%,27.7%,5.62% (active),8.01% (active),15%,54.6%,67.9%,-18.3% (active),24.1%,17%,11.8%,15.4%,18.3%
CCOC(=O)C1=C(c2ccccc2)N=C2SC=C(c3cccc([N+](=O)[O-])c3)N2C1c1ccc(O)cc1 (stereo not given),109%,98%,97.9%,100%,106%,102%,95.5%,101%,102%,99.3%,93.5%,95.1%,101%,97.6%,95.1%,100%,–,99.7%
CC(=O)CC(=O)c1ccccc1.[Cu+2],51.8%,97.8%,110%,107%,106%,82.4%,87%,114%,119%,104%,93.2%,114%,105%,103%,75.1%,97.7%,107%,98.2%
C#Cc1c(I)n(C2OC(CO[Si](C)(C)C(C)(C)C)C3OC(C)(C)OC32)c(=O)[nH]c1=O (stereo not given),-41.8% (active),-66.8% (active),97.8%,91.9%,88.9%,107%,36.6%,-40.2% (active),5.41% (active),89.6%,-69.3% (active),98.5%,81.2%,-98.3% (active),42.1%,-49.6% (active),-75.7% (active),105%
COc1cc(/C=C/C(=O)c2ccc(-n3cc(CN4CCN(c5cc6c(cc5F)c(=O)c(C(=O)O)cn6C5CC5)CC4)nn3)cc2)cc(OC)c1OC,21.3%,6.02% (active),80.7%,92.7%,96.7%,79%,79.4%,84.9%,71.2%,85.6%,101%,92.5%,81.9%,85.9%,61.4%,17.3%,–,87.1%
CCCC[N+]1(C)CCN=C1Cc1ccccc1 (stereo not given),94.4%,75.7%,97.2%,103%,109%,109%,106%,103%,97.7%,107%,101%,123%,104%,98.4%,100%,101%,–,118%
O=C(Nc1ncc(Cc2ccccc2)s1)c1ccc2c(c1)OCCO2,5.84% (active),14.6%,19%,28.5%,46.3%,25%,23.4%,-11.3% (active),25.1%,7.95% (active),36%,36.1%,-4.27% (active),35.2%,10.8%,9.23% (active),–,9.34% (active)
C=CCNc1nc(O)c(/C=C2\C=Nc3ncccc32)s1,-9.51% (active),42.7%,10.7%,5.27% (active),34.7%,-7% (active),17%,-7.02% (active),-15% (active),42.1%,-8.68% (active),-29.5% (active),21.1%,7.39% (active),3.5% (active),6.31% (active),–,7.86% (active)
CO[C@]12C=C/C(=C(/C(=O)OCc3cccnc3)C(=O)CCCCCCCC[C@]3(OC)C=C/C(=C(/C(=O)OCc4cccnc4)C(=O)CCCCCCCC1)O3)O2,-20.7% (active),-30.4% (active),7.77% (active),-52.1% (active),-65.6% (active),-0.89% (active),-66.7% (active),-95.5% (active),30.6%,-23.9% (active),-17.2% (active),-67.8% (active),-42.4% (active),-33.3% (active),-56.3% (active),-86% (active),–,-86.5% (active)
CCN1CCN(c2cc(C(=O)Nc3cccc(Nc4ccc5c(OC)cccc5n4)c3)cc(C(F)(F)F)c2)CC1,-3.44% (active),7.08% (active),21.1%,54.8%,26.9%,54%,12.8%,33%,34%,9.7% (active),11%,69.6%,1.29% (active),3.22% (active),-45.3% (active),24.3%,–,-10.3% (active)
CCN(CC)CCCNc1cc(OC)cc2cccnc12,100%,97.4%,101%,117%,51.4%,112%,106%,79.2%,109%,108%,93.3%,112%,115%,101%,64%,100%,–,96.9%
COC(=O)[C@@H](Cc1c[nH]c2ccccc12)NC(=O)[C@H](Cc1ccccc1)NCc1ccncc1,99.2%,84.6%,89.1%,101%,98.7%,94%,101%,101%,99.3%,99.9%,93.2%,96.5%,113%,104%,110%,87.4%,–,96.5%
Cc1cc([N+](=O)[O-])ccc1NC(=O)c1ccc2c(c1)nc(-c1ccccc1)n2C1CCCCC1,39.5%,76.2%,87.6%,95.5%,95.2%,100%,111%,92.8%,88.1%,87.9%,59.8%,77.1%,92.2%,97.6%,77%,65.7%,–,69.3%
COc1ccc(-c2cn(Cc3ccc4c(Br)cc(Br)c(O)c4n3)nn2)cc1,-23.1% (active),67.2%,88.7%,95.6%,96.2%,108%,56.6%,73.2%,109%,102%,65.1%,111%,89%,75.4%,67.4%,77.8%,101%,99.4%
CCn1c2ccccc2c2cc(C(O)c3cccc4ncccc34)ccc21 (stereo not given),15.5%,-2.06% (active),20.8%,48.7%,45.4%,69.1%,19.1%,1.86% (active),21.3%,-53.2% (active),59%,-8.94% (active),0.201% (active),26.8%,15.5%,0.739% (active),-32.5% (active),8.55% (active)

# Source: PubChem BioAssay (NCI)
